Bioassay records: PubChem BioAssay, several laboratories
CHT inh: inhibitors of human choline transporter CHT | B-score at 10 µM | AID 488975, 2010 | High affinity choline transporter 1 (Homo sapiens), Q9GZV3 | 310,000 tested, 0.86% active | CHT-expressing cells, membrane potential dye, choline response; hits give low values;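 active = B-score over 3 SD under the library average, and starting fluorescence ratio not unusually high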;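 note: choline stimulus applied at its EC90 after an EC20 pre-addition; B-score computed on integrated fluorescence ratio after choline addition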
CHT allo act: CHT positive allosteric modulators, primary screen, cell-based, membrane potential dye, choline EC20. 310,000 tested, 0.49% active. B-score at 10 µM. CHT-expressing cells; hits give high values; LV-AA mutant CHT in HEK293 cells. AID 488977, 2010;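 active = initial fluorescence not abnormally high and integrated response B-score, plate-corrected, over 3 SD above library mean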
EP2 antag: human EP2 receptor antagonists, primary screen, TR-FRET cAMP, C6 glioma cells. Prostaglandin E2 receptor EP2 subtype (Homo sapiens), P43116. C6 glioma cells expressing human EP2; cells stimulated with saturating PGE2. inhibition, % at 25 µM. 260,000 tested, 0.52% active;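 active = percent inhibition above 40 after rounding to a whole number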;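 note: rat C6 glioma host cells with rolipram phosphodiesterase inhibitor present; the protocol text gives 20 µM as final concentration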
Target sequence (P43116 whole entry, looked up): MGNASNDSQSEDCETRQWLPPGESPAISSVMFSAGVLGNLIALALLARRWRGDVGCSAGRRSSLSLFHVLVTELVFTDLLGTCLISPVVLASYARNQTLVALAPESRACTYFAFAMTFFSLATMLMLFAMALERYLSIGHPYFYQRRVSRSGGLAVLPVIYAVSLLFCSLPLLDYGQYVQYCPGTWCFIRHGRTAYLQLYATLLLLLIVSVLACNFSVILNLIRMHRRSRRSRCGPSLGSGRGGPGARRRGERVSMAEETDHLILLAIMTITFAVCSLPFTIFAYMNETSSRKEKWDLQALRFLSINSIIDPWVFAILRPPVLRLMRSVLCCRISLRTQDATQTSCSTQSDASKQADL
EP2 modulator: EP2 receptor modulators, cAMP readout, primary screen, cell-based, HTRF cAMP, PGE2 stimulation | EP2-expressing cells, cAMP HTRF FRET, PGE2 co-stimulation | induction, % at 25 µM | 260,000 tested, 0.83% active | AID 940, 2007;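 active = compounds whose cAMP rise, as percent of the full-agonist control response, exceeds 60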;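 note: rat C6 glioma line stably carrying human EP2 under a CMV promoter; the protocol text gives 20 µM as final concentration; 100% = response of wells given 1 µM PGE2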
CHT block conf: CHT inhibitors, confirmation, cell-based, membrane potential dye, duplicate; shares compounds with CHT inh; CHT-expressing cells, choline membrane potential dye; LV-to-AA substituted CHT, HEK293 cells; CHT activity remaining % of control (hits give low values), % at 10 µM; 2,400 tested, 70% active;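 active = choline transporter activity left, mean of duplicates at 10 µM, below buffer-only control mean minus 3 SD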;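 note: depolarization triggered by choline at its EC90 following an EC20 pre-addition; 0% = hemicholinium-3 full block and 100% = buffer-only control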
HEK293 MPD ctr: membrane potential effects in parental HEK293, counter-screen for CHT inhibitor project, cell-based, membrane potential dye | shares compounds with CHT inh | 2,400 tested, 4% active | membrane potential ratio readout (active if shifted either direction beyond buffer ±3SD; no single direction) at 10 µM | choline response; active = decrease or increase beyond buffer ±3SD;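 note: parental cells lack the transporter so any hit is non-specific; ratio is peak minus trough fluorescence over baseline after EC90 choline challenge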
Active calls of the source: *; i = inactive; / = no result given. This is a sample that favours compounds with a hit; in the whole collection about 2% have one here.

SMILES | CHT inh | CHT allo act | EP2 antag | EP2 modulator | CHT block conf | HEK293 MPD ctr
CCn1c(=O)cc(SCC(=O)Nc2ccc(OC)c(OC)c2)c2ccccc21 | -6* | i | 8 | 11 | i | i
Cn1c2ccccc2n2c(=O)n(CC(=O)N3CCNC(=O)C3(C)C)nc12 | / | / | 7 | -24 | / | /
C=C(C)COc1ccc(-c2[nH]ncc2-c2ccc(Br)cc2)c(O)c1 | -5.5* | i | 11 | 9 | i | i
CCN1CCN(C(=O)CCc2nc3ccccc3n2-c2ccccc2)CC1 | -6.1* | i | 6 | -6 | 40%* | i
COc1c(C)cc(S(=O)(=O)NCC2CCCO2)c(C)c1C (stereo unspecified) | / | / | 12 | -13 | / | /
CCc1ccc(NC(=O)c2nc(S(=O)(=O)Cc3ccccc3)ncc2Cl)cc1 | i | i | / | / | / | /
CCOC(=O)c1sc(=S)n(-c2ccccc2)c1N(C(C)=O)C(C)=O | -6.2* | i | 9 | 0 | 65%* | i
OC(CNC1Cc2ccccc2C1)c1ccccc1 (stereo unspecified) | -5.2* | i | / | / | 52%* | i
O=C(CCCSc1nc2ccccc2s1)NC1=NCCS1 | -15* | i | 5 | -18 | 4.3%* | i
Cc1ccc(-n2nc3cc(C)c(N)cc3n2)cc1 | i | i | 38 | -34 | / | /
CC1CCN(C(=O)CSc2nc3ccccc3s2)CC1 | i | i | / | -33 | / | /
C[C@@H](Cn1nnc2ccccc21)NC(=O)CN1CCCC1=O | / | / | 4 | 16 | / | /
Cc1ccc(-c2nnn(CC(=O)N(CCN3CCOCC3)C(C(=O)NC(C)(C)C)c3ccco3)n2)cc1 (stereo unspecified) | -6.2* | i | 6 | 15 | 24%* | -10*
COc1cc(/C=C2\SC(=S)N(NS(=O)(=O)c3ccccc3)C2=O)cc(OC)c1OC | i | i | 11 | 15 | / | /
O=S(=O)(Nc1nc2ccccc2s1)c1ccc(Br)s1 | -7.1* | i | 10 | 8 | 69%* | i
O=C1ON=C(c2ccccc2)/C1=C/c1ccco1 | -6.6* | i | 96* | -54 | 50%* | i
Cc1nnc(SC(C)C(=O)Nc2sc3c(c2C#N)CCCC3)[nH]c1=O (stereo unspecified) | -5.2* | i | / | / | 65%* | i
CCC(c1nnnn1Cc1ccco1)N(Cc1ccccc1)Cc1cc2cc(C)c(C)cc2[nH]c1=O (stereo unspecified) | / | / | 15 | 28 | / | /
CCC(CC)Nc1ccc(C(CC(N)=O)NC(=O)c2ccccc2)cc1[N+](=O)[O-] (stereo unspecified) | -5.1* | i | / | / | 41%* | i
CCOCCCn1c(=S)[nH]c2cc(C(=O)N3CCN(C4CCCCC4)CC3)ccc2c1=O | -5.1* | i | / | / | 57%* | i
CCOc1ccc(NC(=O)c2sc(NC(=O)CC)c(C(=O)OC)c2C)cc1 | / | / | 14 | -17 | / | /
COCCCNC(=O)/C(C#N)=C/c1c(N2CCN(c3ccccc3)CC2)nc2ccccn2c1=O | i | i | / | / | / | /
c1ccc(OCCCc2nc(-c3ccncc3)no2)cc1 | i | i | 11 | 0 | 59%* | -8.4*
Nc1ccc(C(=O)N/N=C/c2cn(Cc3ccccc3F)c3ccccc23)cc1 | i | i | / | / | / | /
COc1ccc(NS(=O)(=O)c2cccc(C(=O)NCC(c3ccco3)N3CCCCC3)c2)cc1 (stereo unspecified) | -11* | i | / | / | 0.3%* | i
O=C1NC(=Nc2ccccc2Cl)S/C1=C\c1cccc([N+](=O)[O-])c1O | -5* | i | / | / | 38%* | i
O=C(Cc1c(F)cccc1Cl)NCc1ccco1 | / | / | 3 | -27 | / | /
CN1CCN(C(=O)c2cnn3c(C(F)(F)F)cc(-c4cccs4)nc23)CC1 | i | i | 11 | 15 | / | /
